Rows were chosen to be rich in hits. Some 1.1% of all compounds tested hit in one or more screens of this group.
FAS TE block: blocks the thioesterase domain of human fatty acid synthase | inhibition, % at 15 µM | hit rate 0.67% among 360,000 | P49327 | AID 602261 | recombinant FAS-TE, OMFH fluorogenic substrate, fluorescence endpoint;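 active = compounds whose normalised, plate-corrected inhibition of enzyme fluorescence in the single-dose primary screen is 50% or more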
Target sequence (P49327 whole entry, looked up, the tested form may be a part): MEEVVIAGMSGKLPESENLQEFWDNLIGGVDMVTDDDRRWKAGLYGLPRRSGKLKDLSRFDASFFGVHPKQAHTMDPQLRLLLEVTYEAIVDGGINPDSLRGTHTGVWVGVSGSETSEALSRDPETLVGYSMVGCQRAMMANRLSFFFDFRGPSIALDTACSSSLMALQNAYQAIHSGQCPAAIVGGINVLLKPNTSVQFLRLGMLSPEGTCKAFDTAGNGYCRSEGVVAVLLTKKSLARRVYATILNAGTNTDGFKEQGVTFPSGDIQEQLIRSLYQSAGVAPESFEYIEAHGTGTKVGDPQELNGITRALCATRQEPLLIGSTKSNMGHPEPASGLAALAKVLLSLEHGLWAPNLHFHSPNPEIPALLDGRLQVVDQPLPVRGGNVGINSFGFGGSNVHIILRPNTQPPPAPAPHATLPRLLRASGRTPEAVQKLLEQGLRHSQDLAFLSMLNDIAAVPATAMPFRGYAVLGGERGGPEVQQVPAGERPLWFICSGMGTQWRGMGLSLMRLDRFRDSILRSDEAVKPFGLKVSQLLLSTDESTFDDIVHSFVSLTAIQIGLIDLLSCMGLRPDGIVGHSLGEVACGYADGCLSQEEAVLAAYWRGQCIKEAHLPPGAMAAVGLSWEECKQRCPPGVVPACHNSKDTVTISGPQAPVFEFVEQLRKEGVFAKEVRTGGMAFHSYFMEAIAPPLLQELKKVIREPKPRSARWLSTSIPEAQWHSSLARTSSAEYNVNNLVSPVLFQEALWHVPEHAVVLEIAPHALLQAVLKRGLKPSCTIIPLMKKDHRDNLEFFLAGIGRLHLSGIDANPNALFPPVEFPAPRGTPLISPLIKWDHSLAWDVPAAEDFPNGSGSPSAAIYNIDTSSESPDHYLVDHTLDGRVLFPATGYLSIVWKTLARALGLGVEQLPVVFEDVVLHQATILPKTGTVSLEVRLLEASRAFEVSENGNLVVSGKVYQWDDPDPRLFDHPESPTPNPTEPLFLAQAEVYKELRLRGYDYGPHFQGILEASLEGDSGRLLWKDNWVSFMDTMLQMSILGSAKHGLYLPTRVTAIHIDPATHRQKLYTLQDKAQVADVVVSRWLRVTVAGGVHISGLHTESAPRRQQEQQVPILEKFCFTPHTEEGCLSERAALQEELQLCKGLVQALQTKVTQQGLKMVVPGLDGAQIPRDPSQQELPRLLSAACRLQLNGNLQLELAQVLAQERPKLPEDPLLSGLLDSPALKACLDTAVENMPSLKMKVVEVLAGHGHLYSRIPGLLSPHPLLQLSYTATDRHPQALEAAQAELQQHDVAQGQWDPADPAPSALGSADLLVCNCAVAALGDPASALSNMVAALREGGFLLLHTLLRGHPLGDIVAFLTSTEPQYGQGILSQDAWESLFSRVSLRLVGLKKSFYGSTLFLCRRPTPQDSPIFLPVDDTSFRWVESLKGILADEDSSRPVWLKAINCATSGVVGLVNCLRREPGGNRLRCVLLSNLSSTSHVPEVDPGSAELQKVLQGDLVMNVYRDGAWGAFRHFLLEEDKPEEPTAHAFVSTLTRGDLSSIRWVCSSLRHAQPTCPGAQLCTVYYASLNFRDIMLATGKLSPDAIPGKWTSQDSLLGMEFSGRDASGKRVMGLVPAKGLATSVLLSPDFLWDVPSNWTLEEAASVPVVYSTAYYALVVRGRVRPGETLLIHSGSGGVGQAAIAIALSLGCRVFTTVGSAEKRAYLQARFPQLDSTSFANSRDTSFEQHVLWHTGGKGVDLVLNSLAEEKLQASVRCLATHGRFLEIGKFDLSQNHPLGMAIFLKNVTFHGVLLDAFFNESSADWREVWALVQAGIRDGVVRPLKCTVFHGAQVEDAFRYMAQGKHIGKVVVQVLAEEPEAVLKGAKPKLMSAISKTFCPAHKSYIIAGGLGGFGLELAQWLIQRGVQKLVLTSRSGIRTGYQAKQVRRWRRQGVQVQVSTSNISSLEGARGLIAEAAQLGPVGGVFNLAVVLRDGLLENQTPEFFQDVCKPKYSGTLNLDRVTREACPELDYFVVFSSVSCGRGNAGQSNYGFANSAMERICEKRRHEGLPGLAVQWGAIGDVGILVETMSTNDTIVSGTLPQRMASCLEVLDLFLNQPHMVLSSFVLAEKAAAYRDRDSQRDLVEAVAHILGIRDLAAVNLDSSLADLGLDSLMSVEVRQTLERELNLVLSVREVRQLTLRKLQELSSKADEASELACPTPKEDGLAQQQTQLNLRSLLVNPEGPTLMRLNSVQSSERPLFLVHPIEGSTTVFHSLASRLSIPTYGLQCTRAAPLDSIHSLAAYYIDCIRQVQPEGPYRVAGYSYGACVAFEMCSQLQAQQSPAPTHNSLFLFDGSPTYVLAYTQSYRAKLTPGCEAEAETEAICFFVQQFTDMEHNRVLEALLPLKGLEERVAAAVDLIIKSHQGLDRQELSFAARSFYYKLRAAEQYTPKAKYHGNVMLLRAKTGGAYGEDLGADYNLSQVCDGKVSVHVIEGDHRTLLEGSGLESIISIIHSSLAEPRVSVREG
aDG glyco act: alpha-DG glycosylation activation; Pro5-aDG cells, alpha-DG glycosylation AlphaScreen (IIH6); 0% Pro5, 100% B10-LARGE cell signal; activation, % at 10 µM; hit rate 0.22% among 360,000;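 active = activation of at least 8% versus controls, or a plate z-score of at least 8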;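 note: Pro5 are CHO cells carrying HIG-tagged alpha-DG that lacks glycosylation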
NPR1 activator: GC-A (human) enzyme activation; HEK293 GC-A cells, cGMP TR-FRET, EC30 ANP; 0% at EC30 ANP, 100% saturating ANP; activation, % at 10 µM; hit rate 0.14% among 370,000; AID 1671463; in the data active = activation above about 40%
NPR2 activator: GC-B (human) receptor activation. AID 1920062. hit rate 0.11% among 370,000. P20594. activation, % at 10 µM. HEK293-GC-B cells, CNP EC30, cGMP TR-FRET; 0% at EC30 CNP, 100% saturating CNP;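 active = activation at 10 µM reaching about 35% in either raw or pattern-adjusted values, limit read from the data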
aDG glyco conf: confirmation of alpha dystroglycan glycosylation activators. activation, % at 10 µM (by protocol). hit rate 17% among 600. AID 651671. shares compounds with aDG glyco act. Pro5-aDG cells, alpha-DG glycosylation, IIH6 AlphaLISA; scaled to LARGE-overexpressing B10 cells as 100%;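 active = activation of at least 7% in one or more replicates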;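 note: cells exposed to compound for two days before detection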
Hits are given with their value; n = inactive; x = not tested or not shown.

SMILES	FAS TE block	aDG glyco act	NPR1 activator	NPR2 activator	aDG glyco conf
CCCCN(CC)CCCNC(=O)c1cn(CC)c2ccc(S(=O)(=O)N3CCc4ccccc4C3)cc2c1=O	n	8.5	n	n	n
C[C@H]1[C@H](NC(=O)c2ccc(C(F)(F)F)cc2)CC[C@@]23CCCN2C(=O)CCC[C@@H]13	x	x	n	n	x
COC(=O)c1ccc(CSc2ccc3nnc(-c4ccccn4)n3n2)o1	n	4.7	n	n	n
CCCCCN1CCCCC(NC(=O)c2ccc(F)cc2)C1=O (stereo not drawn)	x	x	n	n	x
CCOC(=O)CCS(=O)(=O)c1nc(-c2ccccc2)cc(C(F)(F)F)n1	n	n	x	x	x
Cc1ccc(C(=O)Nc2cccc(S(=O)(=O)N3CCCCC3)c2)cc1S(=O)(=O)N1CCOCC1	n	n	n	n	x
Cc1cccc(NC(=O)N2CCC(N(C)CCC(C)C)CC2)c1	x	x	n	n	x
COc1ccc(Cl)cc1C(=O)NCCN(C)C	n	n	n	n	x
Brc1ccccc1OCCCCn1cnc2ccccc21	n	10.4	n	n	n
O=C(CSc1nnc(-c2ccco2)n1-c1ccc(Cl)cc1)Nc1ccccc1-c1ccccc1	x	x	n	n	x
CC(C)(C)c1ccc(C#C[C@@H]2C=C[C@@H](O)[C@@H](COC(=O)Nc3ccccc3)O2)cc1	x	x	n	n	x
NC(=O)C1CCN(c2ncc(Br)cn2)CC1	x	x	n	n	x
N#C/C(=C\c1cccc(Cl)c1)c1n[nH]c(Cn2cncn2)n1	n	2.9	n	n	n
Cc1ccc(-c2csc3nc[nH]c(=O)c23)c(C)c1	n	n	n	n	x
C=CCn1c(SCC(=O)Nc2ccc(O)cc2)nc2sc(C)c(C)c2c1=O	n	n	n	n	x
O=C(Nc1ccc(-n2cc(Cl)cn2)cc1)c1ccncc1	n	2.8	n	n	n
C/C=C/c1ccc(OCCCNC2CCCC2)c(OC)c1	n	9.6	n	n	11.6
Cc1c(Cl)ccc2c(C(N)=O)cc(-c3ccccn3)nc12	n	4.1	n	n	n
Cc1ccc(NC(=O)c2cncc(Br)c2)c([N+](=O)[O-])c1	n	45.0	n	n	n
CCOC(=O)CS(=O)(=O)c1nc(-c2ccc(F)cc2)cc(C(F)(F)F)n1	n	n	x	x	x
CN(C)c1ccc(NC(=O)c2cn(-c3ccccc3)nc2-c2cccs2)cc1	n	n	n	n	x
Nc1nc(=S)c2ncn(C3CCCCC3)c2[nH]1	n	n	n	n	x
CN(C(=O)CSc1ncnc2ccccc12)C1CCS(=O)(=O)C1 (stereo not drawn)	n	4.5	n	n	n
O=S(=O)(c1cc(C(F)(F)F)ccc1Cl)N1CCN(c2ncnc3ccccc23)CC1	n	4.5	n	n	n
CCOc1ccc(N=Cc2ccc([N+](=O)[O-])cc2)c(O)c1	n	5.9	n	n	n
SMILES	FAS TE block	aDG glyco act	NPR1 activator	NPR2 activator	aDG glyco conf
Cc1cc(C)n(-c2nc(NCCC(C)C)c3c4c(sc3n2)COC(C)(C)C4)n1	n	4.8	n	n	n
CCNc1nc(SC(C)C(=O)OC)nc(N2CCOCC2)n1 (stereo not drawn)	n	66	n	n	n
CC(=O)c1c(C)[nH]c(C(=O)OCC(=O)Nc2ccc(Cl)cc2[N+](=O)[O-])c1C	n	8.4	n	n	n
Cc1occc1-c1nnc(SCC(=O)Nc2ccc3ncccc3c2)n1-c1ccccc1	x	x	n	n	x
CC(C)(N[C@@H](Cc1c[nH]c2ccccc12)C(=O)NCCc1c[nH]c2ccccc12)C(=O)NC1CCCCC1	x	x	n	n	x
CN(C)C(=O)c1cn(-c2ccccc2)nc1-c1cccs1	n	61.6	n	n	n
Cc1cc(C)n(-c2nc(NCCCN(C)C)c3c4c(sc3n2)CCCC4)n1	n	2.7	n	n	11.3
CCOC(=O)c1cnc(-n2nc(C)cc2C)nc1NCc1ccccc1	n	n	n	n	x
Cc1ccc(Cn2cc(COC(=O)NCC(C)C)nn2)cc1	x	x	n	n	x
CCC1=NN(C(=O)c2ccc(C)cc2)C(O)(c2ccc(Br)cc2)C1 (stereo not drawn)	n	n	n	n	x
O=C(c1ccccc1OC(F)F)N1CCN(S(=O)(=O)c2ccc3c(c2)OCCCO3)CC1	n	14	n	n	n
Cc1cc(C)n(-c2nc(SCCN3CCOCC3)c3c4c(sc3n2)CCCC4)n1	n	2.6	n	n	n
CNS(=O)(=O)/C=C/c1ccccc1CCNC(=O)OC(C)(C)C	x	x	n	n	x
O=C(N/N=C\c1ccc([N+](=O)[O-])o1)c1cncc(Br)c1	n	n	n	n	x
CCOC(=O)C1CCCN(C(=O)Cn2nc(C)c3c(C)n(-c4ccccc4)nc3c2=O)C1 (stereo not drawn)	n	9.8	n	n	n
CN(c1ccccc1)S(=O)(=O)c1ccc(C(=O)NCc2cccs2)cc1	n	2.5	n	n	n
COC(=O)c1cc(C2(c3c[nH]c4ccccc34)CCN(C(=O)OC(C)(C)C)CC2)n2ccccc12	x	x	n	n	x
O=C(N[C@@H]1CCC(=O)N(CC[C@H](Sc2ccc(Br)cc2)c2ccccc2)CC1)OCc1ccccc1	n	9.1	n	n	n
COCCCN1C(=O)[C@H](CC(=O)N2CCC(c3ccccc3)CC2)[C@]2(C(=O)OC)CCCCC=C12	x	x	n	n	x
CCC(C)Sc1nc2c(cnn2-c2ccccc2)c(=O)[nH]1 (stereo not drawn)	n	7.7	n	n	n
COCCn1c(SCC#N)nnc1-c1ccc(OC)cc1	n	4.7	n	n	n
COc1ccc(C(=O)Nc2ccc3c(c2)C(=O)c2ccccc2C3=O)cc1OC	n	n	n	n	x
Clc1ccc(-c2cc(C3CCNCC3)[nH]n2)cc1	n	6.9	n	n	n
CCC(=O)N(C)C[C@@H]1[C@H](c2ccc(C3=CCCCC3)cc2)[C@H](CO)N1C(=O)CC	x	x	n	n	x
C[C@@H]1CN([C@H](C)CO)C(=O)CCCn2nncc2CO[C@@H]1CN(C)C(=O)Nc1ccc(N2CCN(C)CC2)cc1	n	8.5	n	n	n
SMILES	FAS TE block	aDG glyco act	NPR1 activator	NPR2 activator	aDG glyco conf
Cc1c(C(=O)N(Cc2ccc(Cl)cc2)C2CCS(=O)(=O)C2)oc2ccccc12 (stereo not drawn)	n	2.3	n	n	n
ClCc1csc(-c2ccc(Cl)cc2)n1	n	n	n	n	x
CC1(C(=O)Nc2ccc3c(c2)OCCO3)CSCC(=O)N1C1CC1 (stereo not drawn)	x	8.6	n	n	n
COc1ccc(CCNC(=O)c2c(N)[nH]c(C(=O)c3ccccc3)c2-c2ccc(N(C)C)cc2)cc1	x	x	n	n	x
N#Cc1c(-c2ccccc2)c(-c2ccccc2)nn(CC(=O)NNC(=O)Nc2ccccc2)c1=O	n	n	n	n	x
CCC1Nc2ncnc(N3CCc4ccccc4C3)c2N(Cc2ccc(Cl)cc2)C1=O (stereo not drawn)	n	15.7	n	n	n

Screening data (PubChem BioAssay)
